D2 ag-1: activates the human D2 dopamine receptor; DiscoveRx PathHunter D2 beta-arrestin, luminescence, 90 min; 100% = 57 uM dopamine signal; 360,000 tested, 0.084% active; activation, % (concentration not given with the values); in the data active = activation above about 40%; inconclusive = between about 15% and that limit
Target sequence (P14416 whole entry, looked up): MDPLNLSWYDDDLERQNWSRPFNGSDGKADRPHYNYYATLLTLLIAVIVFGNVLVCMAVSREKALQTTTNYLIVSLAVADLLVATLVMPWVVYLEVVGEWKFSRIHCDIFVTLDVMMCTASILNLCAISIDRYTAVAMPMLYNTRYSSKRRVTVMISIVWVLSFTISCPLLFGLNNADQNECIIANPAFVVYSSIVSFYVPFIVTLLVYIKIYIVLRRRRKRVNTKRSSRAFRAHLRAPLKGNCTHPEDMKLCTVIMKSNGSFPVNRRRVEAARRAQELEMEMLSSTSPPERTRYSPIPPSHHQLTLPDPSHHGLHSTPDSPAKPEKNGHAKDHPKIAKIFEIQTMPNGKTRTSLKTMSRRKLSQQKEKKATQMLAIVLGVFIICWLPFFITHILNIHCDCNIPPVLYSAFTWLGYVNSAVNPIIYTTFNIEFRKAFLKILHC
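Agonist mode: compounds alone added to overnight-plated D2 PathHunter cells for 90 min at 37 C, with 57 uM final dopamine (EC100) defining full response. Beta-arrestin recruitment detected by chemiluminescent reagent, read after 1 h at ambient temperature.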
LDHA block: blocks human lactate dehydrogenase A; P00338; purified LDHA, NADH/diaphorase-resazurin fluorescence; hits give low values; activity change, % (values are at about 110 or 230 µM); 480,000 tested, 0.15% active; in the data active = activity change below about -30%; inconclusive = mostly about -25% to -30%;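 also: plate controls were DMSO wells for no effect and wells without enzyme for full effect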
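Resorufin fluorescence (ex540/em590), read at 0 and 20 min after diaphorase/resazurin addition, reports the NADH left after a 5 min room-temperature reaction of 2 nM human LDH5 with 0.06 mM NADH and 0.2 mM pyruvate.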
D2 PAM-1: positive allosteric modulators of human D2 dopamine receptor; HEK293 T-REx D2, calcium flux, EC20 dopamine potentiation; AID 485347; potentiation, % at 10 µM; 340,000 tested, 0.34% active; P14416;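 active = potentiation over 3 SD above the plate norm, cut at about 30% in these data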; also: 0% is about no effect
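Primary screen. Calcium kinetics in induced HEK293 T-REx D2 cells: compound pre-addition 180 s, EC20 dopamine, 180 s more.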
D2 PAM-2: human D2 receptor positive allosteric modulation | P14416 | DiscoveRx D2 beta-arrestin cells, luminescence, 90 min; 100% = 57 uM dopamine signal | potentiation, % (test concentration not listed) | 360,000 tested, 0.23% active | AID 624464; in the data active = potentiation above about 50%; inconclusive = mostly about 30% to 49%
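PathHunter D2 cells, attached overnight at 37 deg C, received compound in DMSO plus dopamine at EC20 (50 nM final) for 90 min at 37 deg C. Beta-arrestin recruitment was read as luminescence after 1 h with detection reagent at ambient temperature.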
D2 ag-2: agonists of human D2 dopamine receptor. 340,000 tested, 0.53% active. HEK293 T-REx D2 cells, calcium flux agonist mode. activation, % at 2 µM;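 active = activation over 3 SD above normal in the single-dose calcium agonist read, cut at about 30% in these data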; also: 0% is about no effect
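Calcium-flux readout, 1 cycle/sec over 180 s following compound pin transfer, in inducible HEK293 Trex D2 cells (force-coupled); dopamine controls included. Positive calcium responses during this window marked compounds as potential agonists.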
D2 antag: antagonizes the human D2 dopamine receptor; inhibition, % at 10 µM; HEK293 TREx D2 cells, calcium flux, dopamine EC80; P14416; 340,000 tested, 2% active; in the data active = inhibition above about 30%; inactive = below that, where a call was filed; also: 0% is about no effect
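Compounds are added to dye-loaded, induced HEK293 T-REx cells coupled to calcium release via D2; after a 3 min kinetic read an EC80 dopamine stimulus is given and fluorescence is recorded for 3 more min.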
An asterisk follows results filed as active; ? = inconclusive; / = not tested or not shown. Only some compounds are listed: those with a hit (about 2.1% of all), similar ones and a draw of the others.

SMILES | D2 ag-1 | LDHA block | D2 PAM-1 | D2 PAM-2 | D2 ag-2 | D2 antag
CC(C)(C)c1nn(-c2ccccc2)c2nc(Cl)c(C=O)cc12 | 3 | 2 | 4 | -1 | -1 | 32*
CCN(Cc1ccccc1)S(=O)(=O)c1ccc(C(=O)Nc2nnc(-c3ccccc3OC)o2)cc1 | 1 | -4 | -2 | -1 | 1 | 42*
O=C(Nc1ccc2oc(-c3cccnc3)nc2c1)c1cccc(Cl)c1 | / | -1 | / | / | / | /
Cc1ccc(-c2cn(-c3ccccc3)c(SCC(N)=O)n2)cc1C | -3 | -1 | -7 | 6 | -1 | 10
O=C(Nc1c[nH]c(=O)[nH]c1=O)c1ccccc1Br | -1 | -1 | 6 | -3 | 0 | 7
CC1Cc2ccccc2N1C(=O)CN(C)CC(=O)Nc1ccc(F)cc1 (stereo not given) | -5 | 1 | -3 | -25 | 0 | 43*
O=C(Oc1ccc(C(=S)N2CCOCC2)cc1)c1ccc([N+](=O)[O-])cc1[N+](=O)[O-] | -4 | -4 | -1 | -4 | 0 | 1
COc1ccc(C(=O)Nc2cc(C)c(NC(=O)c3ccccn3)cn2)cc1 | -2 | -4 | 35* | -3 | 0 | -24
CCN1C(=O)c2ccccc2Sc2ccc(C(=O)NCCCN(CC(C)C)CC(C)C)cc21 | -2 | 4 | -11 | -11 | 1 | 42*
Cc1nc2c(cc(Oc3cnccn3)c3ccsc32)s1 | / | -13 | / | / | / | /
CC[n+]1c(/C=C/Nc2ccccc2)oc2ccc(OC)cc21 | -3 | 11 | 0 | -8 | 1 | -21
CCc1nc(C)c(C(=O)O)s1 | / | 10 | / | / | / | /
CC1CCN(C(=O)CSc2nnc(-c3ccc(S(=O)(=O)N4CCOCC4)cc3)n2C)CC1 | -1 | -11 | 53* | -8 | 0 | -17
Cc1cccc(NC(=O)CCNS(=O)(=O)c2cccc3nonc23)c1C | 4 | -2 | -6 | -1 | 0 | 31*
Cc1c(Nc2nc(-c3ccccc3)cs2)c(=O)n(-c2ccccc2)n1C | -1 | -6 | -3 | -16 | 0 | 12
Cc1ccc[n+](CC(=O)Nc2ccc(N(C)C)cc2)c1 | -6 | 3 | -7 | -5 | -1 | 11
Cc1cccc(C)c1N1C(=O)c2cccc([N+](=O)[O-])c2C1=O | 5 | 12 | 12 | 83* | 0 | 12
CCC(=O)Nc1nc(-c2ccc3c(c2)OCCO3)cs1 | 2 | 1 | -3 | -1 | 0 | 32*
Cc1cc(C(C)(C)C)ccc1OCCN(C)C | -2 | -31* | 0 | 2 | 0 | -10
O=C1CCCC2=C1C(c1ccccc1F)n1nc(SCc3ccc(C(=O)O)cc3)nc1N2 (stereo not given) | / | 0 | / | / | / | /
Cc1ccsc1/C=N/NC(=O)c1ccc2ccccc2c1 | -2 | -1 | -21 | -17 | 0 | 41*
CCCCNS(=O)(=O)c1ccc(C)c(-c2nnc3c4ccccc4c(C)nn23)c1 | / | -4 | 6 | / | -1 | /
COc1ccc(CCNCc2c(OC)ccc3ccccc23)cc1OC | -9 | 1 | 4 | -9 | 0 | -2
COc1ccccc1N1CCN(C2CCN(C(=O)c3cccc(F)c3)CC2)CC1 | -1 | -32* | -6 | -26 | 0 | -16
COc1ccc2oc(C)c(C(=O)c3ccc([N+](=O)[O-])cc3)c2c1 | ? | -6 | 14 | 84* | 19 | -2
O=[N+]([O-])c1cccc(OCCN2CCC(Cc3ccccc3)CC2)c1 | 0 | -8 | -20 | -26 | 0 | 67*
COc1cc(Nc2cc(C)nc3ncnn23)cc(OC)c1OC | 1 | 8 | -22 | 0 | 0 | 32*
CCOc1ccc(CN(C)CC(O)COC(c2ccc(OC)cc2)c2ccc(OC)cc2)cc1 (stereo not given) | 4 | 2 | 0 | -10 | 0 | 30*
Cc1ccc(-c2cc(C(=O)Nc3nncs3)c3ccccc3n2)c(C)c1 | / | -2 | / | / | / | /
COC(=O)C1=C(C(=O)OC)SC(=C(Cl)C(=S)Nc2cccc(C)c2)S1 | / | 10 | / | / | / | /

Source: PubChem BioAssay (National Center for Advancing Translational Sciences (NCATS))
